Each target was assayed with C#CCNC(=O)CCSSCCC(=O)NCCc1ccc(C=O)c(C=O)c1 (assay: lysine labeling ratio R10:1 (500 µM / 50 µM probe), SILAC-ABPP in living cells; higher = lower intrinsic lysine reactivity toward the probe, active = 2 or less). Details: HeLa; probe concentrations 500 vs 50 µM.
Procedure: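 Living HeLa cells (SILAC light/heavy) in PBS at room temperature were labeled with 50 µM versus 500 µM of the lysine-reactive, reductant-cleavable probe OPA-S-S-alkyne (SILAC labeling time not stated). Probe-modified peptides were CuAAC-biotinylated, captured on neutravidin and eluted with DTT/IAA, then quantified by LC-MS/MS. R = median peptide ratio per lysine (500/50 µM), combined over 3 forward and 3 reverse SILAC replicates. Ratios are capped at 20; R < 2 = hyper-reactive.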

UniProt Q15149, sequence (Q15149 whole entry): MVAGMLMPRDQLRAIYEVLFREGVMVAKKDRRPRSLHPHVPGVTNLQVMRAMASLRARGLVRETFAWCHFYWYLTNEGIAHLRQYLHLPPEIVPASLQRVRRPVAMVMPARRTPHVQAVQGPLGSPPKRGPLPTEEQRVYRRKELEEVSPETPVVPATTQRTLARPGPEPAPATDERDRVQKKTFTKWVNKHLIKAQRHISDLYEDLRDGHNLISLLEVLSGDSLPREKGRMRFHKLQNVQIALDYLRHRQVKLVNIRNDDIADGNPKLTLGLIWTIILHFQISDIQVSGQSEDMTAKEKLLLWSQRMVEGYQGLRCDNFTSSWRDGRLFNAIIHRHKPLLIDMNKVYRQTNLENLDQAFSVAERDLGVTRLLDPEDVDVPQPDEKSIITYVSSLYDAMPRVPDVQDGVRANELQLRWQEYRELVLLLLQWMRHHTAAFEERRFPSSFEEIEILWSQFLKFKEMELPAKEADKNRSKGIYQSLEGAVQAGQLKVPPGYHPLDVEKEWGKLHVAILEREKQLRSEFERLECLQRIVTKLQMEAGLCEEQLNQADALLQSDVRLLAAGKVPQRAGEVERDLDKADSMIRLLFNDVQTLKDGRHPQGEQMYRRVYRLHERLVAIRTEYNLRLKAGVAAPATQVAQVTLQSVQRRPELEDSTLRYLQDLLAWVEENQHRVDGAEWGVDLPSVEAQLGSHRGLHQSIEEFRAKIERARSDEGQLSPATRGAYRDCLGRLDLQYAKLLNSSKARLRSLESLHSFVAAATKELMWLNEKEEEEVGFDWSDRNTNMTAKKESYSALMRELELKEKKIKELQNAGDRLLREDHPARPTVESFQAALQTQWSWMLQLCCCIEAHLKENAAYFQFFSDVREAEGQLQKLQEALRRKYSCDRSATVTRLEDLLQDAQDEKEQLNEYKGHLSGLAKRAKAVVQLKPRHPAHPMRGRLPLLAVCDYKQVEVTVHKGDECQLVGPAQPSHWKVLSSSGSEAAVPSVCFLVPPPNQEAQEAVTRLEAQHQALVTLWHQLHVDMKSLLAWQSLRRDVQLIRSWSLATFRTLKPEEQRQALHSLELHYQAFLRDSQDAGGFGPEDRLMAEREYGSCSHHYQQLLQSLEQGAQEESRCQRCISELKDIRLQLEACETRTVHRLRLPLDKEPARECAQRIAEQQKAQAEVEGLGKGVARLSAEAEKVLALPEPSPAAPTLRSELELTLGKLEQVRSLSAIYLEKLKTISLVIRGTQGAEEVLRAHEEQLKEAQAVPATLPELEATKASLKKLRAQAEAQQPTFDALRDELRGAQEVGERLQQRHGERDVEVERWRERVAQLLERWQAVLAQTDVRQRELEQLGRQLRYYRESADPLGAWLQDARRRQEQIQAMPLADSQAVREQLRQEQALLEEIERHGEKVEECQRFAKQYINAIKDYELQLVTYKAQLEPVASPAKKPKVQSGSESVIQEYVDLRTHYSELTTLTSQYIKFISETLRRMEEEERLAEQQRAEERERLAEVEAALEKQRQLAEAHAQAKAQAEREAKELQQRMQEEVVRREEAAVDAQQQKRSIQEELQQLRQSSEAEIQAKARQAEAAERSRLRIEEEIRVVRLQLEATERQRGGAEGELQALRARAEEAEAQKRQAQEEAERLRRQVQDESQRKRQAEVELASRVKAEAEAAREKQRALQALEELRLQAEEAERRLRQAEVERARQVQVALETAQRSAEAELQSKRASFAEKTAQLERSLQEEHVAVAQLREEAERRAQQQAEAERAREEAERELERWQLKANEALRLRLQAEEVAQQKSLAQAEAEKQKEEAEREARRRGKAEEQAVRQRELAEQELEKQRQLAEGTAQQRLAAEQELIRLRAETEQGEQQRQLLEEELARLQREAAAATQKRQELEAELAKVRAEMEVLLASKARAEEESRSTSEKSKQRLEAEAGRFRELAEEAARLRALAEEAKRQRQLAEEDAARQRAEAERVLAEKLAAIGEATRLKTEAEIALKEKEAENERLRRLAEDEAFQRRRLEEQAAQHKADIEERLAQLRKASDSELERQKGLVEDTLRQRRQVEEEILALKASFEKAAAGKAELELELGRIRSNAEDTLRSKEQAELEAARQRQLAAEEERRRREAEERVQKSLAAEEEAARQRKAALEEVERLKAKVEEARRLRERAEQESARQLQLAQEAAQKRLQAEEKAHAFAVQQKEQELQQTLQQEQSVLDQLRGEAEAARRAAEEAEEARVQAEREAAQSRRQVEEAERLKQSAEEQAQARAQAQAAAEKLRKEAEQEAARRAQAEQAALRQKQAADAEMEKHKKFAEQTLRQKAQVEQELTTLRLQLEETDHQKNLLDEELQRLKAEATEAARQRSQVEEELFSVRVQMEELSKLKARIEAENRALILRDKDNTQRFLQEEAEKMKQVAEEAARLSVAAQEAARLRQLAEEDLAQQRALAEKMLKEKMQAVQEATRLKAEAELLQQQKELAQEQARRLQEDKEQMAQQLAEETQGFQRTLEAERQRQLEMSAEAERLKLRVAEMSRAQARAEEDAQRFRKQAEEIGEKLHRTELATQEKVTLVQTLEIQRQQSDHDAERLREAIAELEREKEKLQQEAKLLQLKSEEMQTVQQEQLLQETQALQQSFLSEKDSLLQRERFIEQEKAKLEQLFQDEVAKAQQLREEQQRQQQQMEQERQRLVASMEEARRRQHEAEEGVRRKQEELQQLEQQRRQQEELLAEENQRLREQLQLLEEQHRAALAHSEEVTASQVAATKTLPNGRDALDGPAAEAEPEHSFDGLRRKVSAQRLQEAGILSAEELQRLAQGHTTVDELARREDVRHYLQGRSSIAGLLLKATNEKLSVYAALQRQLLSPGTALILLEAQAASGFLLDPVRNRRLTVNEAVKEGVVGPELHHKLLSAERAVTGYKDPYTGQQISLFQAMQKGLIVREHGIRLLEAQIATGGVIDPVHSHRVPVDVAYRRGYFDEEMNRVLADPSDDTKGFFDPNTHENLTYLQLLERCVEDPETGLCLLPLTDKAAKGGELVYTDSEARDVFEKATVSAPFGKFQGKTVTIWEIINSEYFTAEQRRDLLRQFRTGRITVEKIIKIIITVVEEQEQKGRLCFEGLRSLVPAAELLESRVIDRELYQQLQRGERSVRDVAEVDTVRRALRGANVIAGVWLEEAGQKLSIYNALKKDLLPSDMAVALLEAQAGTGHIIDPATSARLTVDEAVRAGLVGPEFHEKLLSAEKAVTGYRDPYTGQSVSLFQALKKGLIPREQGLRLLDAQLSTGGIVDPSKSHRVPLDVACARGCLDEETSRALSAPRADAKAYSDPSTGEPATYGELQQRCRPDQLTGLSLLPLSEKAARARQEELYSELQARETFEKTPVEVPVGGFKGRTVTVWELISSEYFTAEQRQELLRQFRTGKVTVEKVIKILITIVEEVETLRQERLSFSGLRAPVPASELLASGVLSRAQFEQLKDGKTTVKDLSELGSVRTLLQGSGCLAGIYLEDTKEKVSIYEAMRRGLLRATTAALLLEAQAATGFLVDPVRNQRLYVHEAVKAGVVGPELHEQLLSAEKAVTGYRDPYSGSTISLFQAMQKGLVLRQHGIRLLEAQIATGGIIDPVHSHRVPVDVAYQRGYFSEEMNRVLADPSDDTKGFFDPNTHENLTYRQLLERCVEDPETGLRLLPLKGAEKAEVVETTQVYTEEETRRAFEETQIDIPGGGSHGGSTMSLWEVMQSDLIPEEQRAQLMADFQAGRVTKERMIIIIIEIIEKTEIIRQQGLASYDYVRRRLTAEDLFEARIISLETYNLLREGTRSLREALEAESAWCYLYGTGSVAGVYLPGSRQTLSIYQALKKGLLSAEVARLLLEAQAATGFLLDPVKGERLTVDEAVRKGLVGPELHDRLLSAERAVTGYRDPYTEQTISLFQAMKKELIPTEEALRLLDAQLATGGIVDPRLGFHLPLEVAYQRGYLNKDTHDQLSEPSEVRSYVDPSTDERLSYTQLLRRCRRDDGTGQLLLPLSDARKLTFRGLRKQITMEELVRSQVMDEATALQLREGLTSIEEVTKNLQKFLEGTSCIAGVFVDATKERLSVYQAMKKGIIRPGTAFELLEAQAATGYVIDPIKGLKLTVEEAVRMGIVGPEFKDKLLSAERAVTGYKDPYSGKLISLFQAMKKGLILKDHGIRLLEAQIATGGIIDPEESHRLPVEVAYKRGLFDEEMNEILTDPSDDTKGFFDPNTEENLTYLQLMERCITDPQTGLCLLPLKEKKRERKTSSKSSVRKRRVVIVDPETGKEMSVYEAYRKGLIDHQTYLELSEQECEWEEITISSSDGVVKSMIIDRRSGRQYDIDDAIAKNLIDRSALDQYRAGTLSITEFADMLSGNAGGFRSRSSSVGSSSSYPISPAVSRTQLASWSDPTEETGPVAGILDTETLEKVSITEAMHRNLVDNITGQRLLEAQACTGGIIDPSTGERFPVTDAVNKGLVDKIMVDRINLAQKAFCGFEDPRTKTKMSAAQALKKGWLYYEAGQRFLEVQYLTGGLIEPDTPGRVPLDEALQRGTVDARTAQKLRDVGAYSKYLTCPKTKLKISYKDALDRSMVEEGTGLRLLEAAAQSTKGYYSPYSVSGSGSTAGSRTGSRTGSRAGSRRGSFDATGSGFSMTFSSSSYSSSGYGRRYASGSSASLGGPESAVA
UniProt Q9P0L0, sequence (Q9P0L0 whole entry): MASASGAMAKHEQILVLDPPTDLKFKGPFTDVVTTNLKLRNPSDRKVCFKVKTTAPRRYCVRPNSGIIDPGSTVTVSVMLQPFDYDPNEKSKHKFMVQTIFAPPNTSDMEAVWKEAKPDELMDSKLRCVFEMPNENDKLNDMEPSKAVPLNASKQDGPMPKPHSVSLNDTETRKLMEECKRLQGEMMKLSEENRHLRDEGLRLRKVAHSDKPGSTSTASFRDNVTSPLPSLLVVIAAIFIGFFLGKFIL
UniProt P51153, sequence (P51153 whole entry): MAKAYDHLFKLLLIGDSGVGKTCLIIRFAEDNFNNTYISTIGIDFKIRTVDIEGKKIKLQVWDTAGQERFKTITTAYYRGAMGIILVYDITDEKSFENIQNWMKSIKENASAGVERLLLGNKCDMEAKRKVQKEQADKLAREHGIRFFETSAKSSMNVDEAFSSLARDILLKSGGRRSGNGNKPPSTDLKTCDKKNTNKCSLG

Target | lysine labeling ratio R10:1
RAB13 (lysine site: K58) (UniProt P51153) | 13.2 (inactive)
KIRREL (lysine site: K410) (UniProt Q96J84) | 2.51 (inactive)
UniProt Q9BZM4 (lysine site: K158) | 2.74 (inactive)
IGSF3 (lysine site: K811) (UniProt O75054) | 3.23 (inactive)
TXLNA (lysine site: K240) (UniProt P40222) | 1.67 (active)
ITGAV (lysine site: K360) (UniProt P06756) | 1.23 (active)
SLC39A10 (lysine site: K66) (UniProt Q9ULF5) | 0.9 (active)
CELSR2 (lysine site: K2121) (UniProt Q9HCU4) | 2.98 (inactive)
UniProt P48047 (lysine site: K84) | 4.75 (inactive)
SERPINH1 (lysine site: K39) (UniProt P50454) | 5.74 (inactive)
HMOX1 (lysine site: K39) (UniProt P09601) | 1.45 (active)
UniProt P05787 (lysine site: K472) | 2.67 (inactive)
KTN1 (lysine site: K543) (UniProt Q86UP2) | 5.74 (inactive)
PNN (lysine site: K157) (UniProt Q9H307) | 1.95 (active)
UniProt P46781 (lysine site: K155) | 2.28 (inactive)
IGF2R (lysine site: K1873) (UniProt P11717) | 0.826 (active)
PDIA3 (lysine site: K362) (UniProt P30101) | 2.15 (inactive)
UniProt Q15149 (lysine site: K1150) | 3.29 (inactive)
TFRC (lysine site: K205) (UniProt P02786) | 2.81 (inactive)
LMO7 (lysine site: K1405) (UniProt Q8WWI1) | 1.4 (active)

Target | lysine labeling ratio R10:1
ACOT7 (lysine site: K198) (UniProt O00154) | 2.95 (inactive)
MYH9 (lysine site: K1638) (UniProt P35579) | 3.09 (inactive)
BST2 (lysine site: K126) (UniProt Q10589) | 4.11 (inactive)
SLC25A5 (lysine site: K245) (UniProt P05141) | 2.26 (inactive)
UniProt P60866 (lysine site: K59) | 2.02 (inactive)
UniProt P09758 (lysine site: K84) | 5.29 (inactive)
UniProt P02768 (lysine site: K499) | 7.98 (inactive)
SHMT2 (lysine site: K302) (UniProt P34897) | 2.59 (inactive)
ITGAV (lysine site: K165) (UniProt P06756) | 10.3 (inactive)
UniProt Q16790 (lysine site: K133) | 8.23 (inactive)
VAPA (lysine site: K174) (UniProt Q9P0L0) | 1.89 (active)
KRT18 (lysine site: K167) (UniProt P05783) | 10.7 (inactive)
UniProt Q15149 (lysine site: K4584) | 0.906 (active)
LRP1 (lysine site: K4230) (UniProt Q07954) | 10.8 (inactive)
MYH9 (lysine site: K1338) (UniProt P35579) | 1.98 (active)
SPTAN1 (lysine site: K2052) (UniProt Q13813) | 3.09 (inactive)
SPTAN1 (lysine site: K2184) (UniProt Q13813) | 5.14 (inactive)
PPP2CA (lysine site: K41) (UniProt P67775) | 1.68 (active)
CD109 (lysine site: K1022) (UniProt Q6YHK3) | 0.98 (active)
CD109 (lysine site: K1018) (UniProt Q6YHK3) | 1.99 (active)
